Data taken from PubChem BioAssay (NCI).
Compounds without any hit were thinned out: in the full panel of roughly 83,000, 20% have a hit.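 Each cell line was grown in a 96-well plate and treated with one concentration of compound for 48 hours. Values below 10 were considered active.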 Calls of active or inactive are those of the source.

Assays:
Experiment in all cases: NCI-60 one-dose screen, 48 h (100 = growth as untreated, 0 = no growth, -100 = all killed)
Settings in all cases: 10 µM
SR leukemia = system: SR leukemia
RPMI-8226 leukemia = system: RPMI-8226 leukemia
OVCAR-8 ovarian = system: OVCAR-8 ovarian
OVCAR-5 ovarian = system: OVCAR-5 ovarian
OVCAR-4 ovarian = system: OVCAR-4 ovarian
SK-OV-3 ovarian = system: SK-OV-3 ovarian
IGROV1 ovarian = system: IGROV1 ovarian
OVCAR-3 ovarian = system: OVCAR-3 ovarian
HS 578T breast = system: HS 578T breast
NCI/ADR-RES ovarian = system: NCI/ADR-RES ovarian

Measured: growth

CNC(=O)c1ccccc1CC1(O)c2ccccc2Oc2ccccc21
active: SR leukemia 8.48%
inactive: RPMI-8226 leukemia 70.5% | OVCAR-8 ovarian 74.4% | OVCAR-5 ovarian 80.4% | OVCAR-4 ovarian 83.6% | SK-OV-3 ovarian 73.7% | IGROV1 ovarian 43% | OVCAR-3 ovarian 24.7% | HS 578T breast 63.5% | NCI/ADR-RES ovarian 29%

O=C(O)c1cccc([N+](=O)[O-])c1O
inactive: SR leukemia 94.4% | RPMI-8226 leukemia 107% | OVCAR-8 ovarian 113% | OVCAR-5 ovarian 112% | OVCAR-4 ovarian 111% | SK-OV-3 ovarian 98.4% | IGROV1 ovarian 94.4% | OVCAR-3 ovarian 116% | HS 578T breast 112% | NCI/ADR-RES ovarian 102%

CC(=O)/C(Cc1ccccc1)=N/O
inactive: SR leukemia 81.8% | RPMI-8226 leukemia 97.5% | OVCAR-8 ovarian 96.1% | OVCAR-5 ovarian 97.7% | OVCAR-4 ovarian 92% | SK-OV-3 ovarian 89.3% | IGROV1 ovarian 112% | OVCAR-3 ovarian 106% | HS 578T breast 100% | NCI/ADR-RES ovarian 99.9%

FC(F)(F)c1ccc2c(c1)N(CCCN1CCN(C3CC3)CC1)c1ccccc1S2
active: SR leukemia 7.62%
inactive: RPMI-8226 leukemia 51.9% | OVCAR-8 ovarian 46.9% | OVCAR-5 ovarian 89.7% | OVCAR-4 ovarian 73.6% | SK-OV-3 ovarian 83.9% | IGROV1 ovarian 50.2% | OVCAR-3 ovarian 24.9% | HS 578T breast 75.3% | NCI/ADR-RES ovarian 61.2%

CCOC(=O)C1=C(C)NC(=O)NC1c1cccs1 (stereo not given)
inactive: SR leukemia 76.5% | RPMI-8226 leukemia 99.8% | OVCAR-8 ovarian 94.1% | OVCAR-5 ovarian 122% | OVCAR-4 ovarian 117% | SK-OV-3 ovarian 105% | IGROV1 ovarian 113% | OVCAR-3 ovarian 118% | HS 578T breast 99% | NCI/ADR-RES ovarian 111%

Nc1nc(N)c(N=Nc2ccc(C(=O)O)cc2)c(N)n1
inactive: SR leukemia 109% | RPMI-8226 leukemia 95.1% | OVCAR-8 ovarian 104% | OVCAR-5 ovarian 101% | OVCAR-4 ovarian 105% | SK-OV-3 ovarian 111% | IGROV1 ovarian 100% | OVCAR-3 ovarian 130% | HS 578T breast 102% | NCI/ADR-RES ovarian 101%

Cc1ncc(C#N)c(N)n1
inactive: SR leukemia 92.4% | RPMI-8226 leukemia 103% | OVCAR-8 ovarian 102% | OVCAR-5 ovarian 99.5% | OVCAR-4 ovarian 92.5% | SK-OV-3 ovarian 117% | IGROV1 ovarian 106% | OVCAR-3 ovarian 110% | HS 578T breast 92.3% | NCI/ADR-RES ovarian 100%

Cc1cc(N)ccc1-c1ccc(N)cc1C
inactive: SR leukemia 95.2% | RPMI-8226 leukemia 108% | OVCAR-8 ovarian 90.7% | OVCAR-5 ovarian 98.4% | OVCAR-4 ovarian 108% | SK-OV-3 ovarian 96.4% | IGROV1 ovarian 104% | OVCAR-3 ovarian 99.8% | HS 578T breast 90.4% | NCI/ADR-RES ovarian 92.5%

CC(=O)Nc1c(C)cc(C)cc1C
inactive: SR leukemia 98.7% | RPMI-8226 leukemia 111% | OVCAR-8 ovarian 104% | OVCAR-5 ovarian 115% | OVCAR-4 ovarian 95.9% | SK-OV-3 ovarian 113% | IGROV1 ovarian 110% | OVCAR-3 ovarian 102% | HS 578T breast 111% | NCI/ADR-RES ovarian 99.7%

N#Cc1ccc(OC(=O)Nc2ccc(Cl)c(Cl)c2)cc1
inactive: SR leukemia 39.4% | OVCAR-8 ovarian 59% | OVCAR-5 ovarian 91.6% | OVCAR-4 ovarian 66.7% | SK-OV-3 ovarian 107% | IGROV1 ovarian 64.4% | OVCAR-3 ovarian 33.3% | HS 578T breast 103% | NCI/ADR-RES ovarian 65.5%
active: RPMI-8226 leukemia 5.09%

O=c1[nH]c(O)c(/C=C2/C=Nc3ccccc32)[nH]1
inactive: SR leukemia 76.3% | RPMI-8226 leukemia 78% | OVCAR-8 ovarian 98.1% | OVCAR-5 ovarian 96% | OVCAR-4 ovarian 90% | SK-OV-3 ovarian 112% | IGROV1 ovarian 93.8% | OVCAR-3 ovarian 100% | HS 578T breast 95.1% | NCI/ADR-RES ovarian 96.4%

CC1CCC2C(C)(C)C3CC12CC1OC13C (stereo not given)
inactive: SR leukemia 117% | RPMI-8226 leukemia 108% | OVCAR-8 ovarian 105% | OVCAR-5 ovarian 105% | OVCAR-4 ovarian 99.3% | SK-OV-3 ovarian 103% | IGROV1 ovarian 114% | OVCAR-3 ovarian 110% | HS 578T breast 103% | NCI/ADR-RES ovarian 107%

CC1Cc2ccccc2O1 (stereo not given)
inactive: SR leukemia 100% | RPMI-8226 leukemia 109% | OVCAR-8 ovarian 112% | OVCAR-5 ovarian 110% | OVCAR-4 ovarian 119% | SK-OV-3 ovarian 112% | IGROV1 ovarian 111% | OVCAR-3 ovarian 118% | HS 578T breast 111% | NCI/ADR-RES ovarian 110%

CC(C)(C)c1cc(O)c(C(C)(C)C)cc1O
inactive: SR leukemia 92.5% | RPMI-8226 leukemia 54.1% | OVCAR-8 ovarian 93% | OVCAR-5 ovarian 97.2% | OVCAR-4 ovarian 74.6% | SK-OV-3 ovarian 125% | IGROV1 ovarian 110% | OVCAR-3 ovarian 99.2% | HS 578T breast 98.8% | NCI/ADR-RES ovarian 100%

Cc1cc(=O)n(-c2ccc(F)cc2)[nH]1
inactive: SR leukemia 97.1% | RPMI-8226 leukemia 94.2% | OVCAR-8 ovarian 95.2% | OVCAR-5 ovarian 94.9% | OVCAR-4 ovarian 99.2% | SK-OV-3 ovarian 95.3% | IGROV1 ovarian 102% | OVCAR-3 ovarian 103% | HS 578T breast 102% | NCI/ADR-RES ovarian 109%

NC(=O)c1ccc(N=C(N)N=C(N)N)cc1
inactive: SR leukemia 97.4% | RPMI-8226 leukemia 107% | OVCAR-8 ovarian 98.8% | OVCAR-5 ovarian 97.8% | OVCAR-4 ovarian 98.2% | SK-OV-3 ovarian 100% | IGROV1 ovarian 102% | OVCAR-3 ovarian 105% | HS 578T breast 99.6% | NCI/ADR-RES ovarian 105%

O=C(N/N=C/c1ccccc1O)Nc1nn[nH]n1
inactive: SR leukemia 102% | RPMI-8226 leukemia 95.6% | OVCAR-8 ovarian 101% | OVCAR-5 ovarian 92.3% | OVCAR-4 ovarian 102% | SK-OV-3 ovarian 113% | IGROV1 ovarian 111% | OVCAR-3 ovarian 116% | HS 578T breast 99% | NCI/ADR-RES ovarian 109%

CN(C)Cc1cc(C(C)(C)CC(C)(C)C)ccc1O
inactive: SR leukemia 87.7% | RPMI-8226 leukemia 95.7% | OVCAR-8 ovarian 106% | OVCAR-5 ovarian 98.5% | OVCAR-4 ovarian 86.5% | SK-OV-3 ovarian 94.5% | IGROV1 ovarian 85.7% | OVCAR-3 ovarian 88.4% | HS 578T breast 106% | NCI/ADR-RES ovarian 91.5%

Cc1cc(C)c(CC(=O)O)c(C)c1
inactive: SR leukemia 98.5% | RPMI-8226 leukemia 112% | OVCAR-8 ovarian 102% | OVCAR-5 ovarian 103% | OVCAR-4 ovarian 95.1% | SK-OV-3 ovarian 110% | IGROV1 ovarian 108% | OVCAR-3 ovarian 104% | HS 578T breast 109% | NCI/ADR-RES ovarian 103%

CCC/C=C(/C(C)=O)C(=O)OCC
inactive: SR leukemia 160% | RPMI-8226 leukemia 104% | OVCAR-8 ovarian 91.8% | OVCAR-5 ovarian 92.7% | OVCAR-4 ovarian 89.8% | SK-OV-3 ovarian 117% | IGROV1 ovarian 126% | OVCAR-3 ovarian 119% | HS 578T breast 114% | NCI/ADR-RES ovarian 107%

OCC1OC(OC2C(O)C(CO)OC2(CO)OC2OC(CO)C(O)C(O)C2O)C(O)C(O)C1O (stereo not given)
inactive: SR leukemia 106% | RPMI-8226 leukemia 97.9% | OVCAR-8 ovarian 113% | OVCAR-5 ovarian 107% | OVCAR-4 ovarian 100% | SK-OV-3 ovarian 108% | IGROV1 ovarian 123% | OVCAR-3 ovarian 121% | HS 578T breast 110% | NCI/ADR-RES ovarian 107%

O=[N+]([O-])c1ccc(O)c(S(=O)(=O)O)c1
inactive: SR leukemia 98% | RPMI-8226 leukemia 105% | OVCAR-8 ovarian 94.4% | OVCAR-5 ovarian 93.2% | OVCAR-4 ovarian 108% | SK-OV-3 ovarian 110% | IGROV1 ovarian 130% | OVCAR-3 ovarian 109% | HS 578T breast 103% | NCI/ADR-RES ovarian 109%

O=[N+]([O-])c1ccc(Sc2ccncn2)c([N+](=O)[O-])c1
inactive: SR leukemia 30.6% | RPMI-8226 leukemia 40% | OVCAR-8 ovarian 102% | OVCAR-5 ovarian 96.3% | OVCAR-4 ovarian 42.9% | SK-OV-3 ovarian 102% | IGROV1 ovarian 83% | OVCAR-3 ovarian 63.7% | HS 578T breast 92.6% | NCI/ADR-RES ovarian 58%

Cc1ccc(C(=O)N/N=C/c2ccc3c(c2)OCO3)cc1
inactive: SR leukemia 78% | RPMI-8226 leukemia 94.3% | OVCAR-8 ovarian 102% | OVCAR-5 ovarian 103% | OVCAR-4 ovarian 99.5% | SK-OV-3 ovarian 93.4% | IGROV1 ovarian 105% | OVCAR-3 ovarian 116% | HS 578T breast 115% | NCI/ADR-RES ovarian 91.3%

CCOc1ccc2[nH]c(=S)sc2c1
inactive: SR leukemia 97.7% | RPMI-8226 leukemia 97.1% | OVCAR-8 ovarian 96.4% | OVCAR-5 ovarian 97.6% | OVCAR-4 ovarian 108% | SK-OV-3 ovarian 105% | IGROV1 ovarian 88.5% | OVCAR-3 ovarian 117% | HS 578T breast 96% | NCI/ADR-RES ovarian 104%

O=[N+]([O-])c1ccc(S(=O)(=O)NN=C2CCCCC2)cc1
inactive: SR leukemia 96.9% | RPMI-8226 leukemia 110% | OVCAR-8 ovarian 101% | OVCAR-5 ovarian 114% | OVCAR-4 ovarian 99.5% | SK-OV-3 ovarian 100% | IGROV1 ovarian 103% | OVCAR-3 ovarian 114% | HS 578T breast 141% | NCI/ADR-RES ovarian 115%

NC(=S)NN=C1CCCC1
inactive: SR leukemia 88% | RPMI-8226 leukemia 72.6% | OVCAR-8 ovarian 68.8% | OVCAR-5 ovarian 115% | OVCAR-4 ovarian 74.4% | SK-OV-3 ovarian 110% | IGROV1 ovarian 93.4% | OVCAR-3 ovarian 47.6% | HS 578T breast 95.5% | NCI/ADR-RES ovarian 42.9%

O=c1cc(-c2ccccc2)nc2cc(-c3ccco3)[nH]n12
inactive: SR leukemia 13.1% | RPMI-8226 leukemia 71.6% | OVCAR-8 ovarian 101% | OVCAR-5 ovarian 116% | OVCAR-4 ovarian 91.5% | SK-OV-3 ovarian 90.3% | IGROV1 ovarian 70.5% | OVCAR-3 ovarian 93.7% | HS 578T breast 89.2% | NCI/ADR-RES ovarian 98.9%

CCOc1ccc(/C=C/C(=O)c2ccccc2)cc1
inactive: SR leukemia 40.6% | OVCAR-8 ovarian 95.6% | OVCAR-5 ovarian 106% | OVCAR-4 ovarian 102% | SK-OV-3 ovarian 103% | IGROV1 ovarian 74.8% | OVCAR-3 ovarian 93.7% | HS 578T breast 120% | NCI/ADR-RES ovarian 105%
active: RPMI-8226 leukemia 9.27%
